From PubChem BioAssay (Tox21)
Values joined by “and” are separate entries in the source; they are usually repeats but may differ in a detail not shown here. Equal values may be shown once. Records with an inconclusive call do not appear. Unmarked numbers belong to inactive results. Active and inactive are the calls of the source. Calls follow the shape of the dose curve; as a rule, active = well fitted curve in the direction sought with a large enough effect in the repeat runs; inconclusive = weak or mixed curves; inactive = no such curve, though single readings can be large; an effect the other way counts as inactive or inconclusive.

assay: qHTS assay to identify small molecule agonists of the RXR signaling pathway - cell viability counter screen (AID 1159529); settings: RXR-alpha-bla HEK293T viability, CellTiter-Glo, 16 h; series mostly up to 76.8 µM; activity change, negative = cytotoxicity: at the top concentration; also: nearly all actives have a fitted effect of over 50% in size
Procedure, shortened: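 CellTiter-Glo luminescence gave viability in the wells also read for beta-lactamase. Cells (RXR-alpha-UAS-bla HEK 293T, 2% charcoal-stripped FBS medium) had 5 hr plating, then 16 hr compound exposure at 37 C; tetraoctyl ammonium bromide served as positive control.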
% is scaled to controls: 0 for no effect and ±100 for the full control effect; potency is read from the fitted curve at half-maximal effect.

SMILES | activity change, negative = cytotoxicity | Potency
CO[Si](CCCNCCNCCN)(OC)OC | -2.82% | 
CCc1ccc(C)nc1 | 1.11% | 
Cc1cc(=O)[nH]c(=O)[nH]1 | 6.73% | 
CS(C)(=O)=O | 1.47% | 
CCCCCCCCC(C)=O | 9.48% | 
O=Nc1ccc(NO)cc1 | 5.04% | 
NCCCCCCNCCCCCCN | -3.42% | 
Cc1cnccn1 | -3.4% | 
CC(COC(=O)c1ccccc1)OC(=O)c1ccccc1 (stereo unspecified) | -6.4% | 
COc1ccccc1OCCNCC(O)COc1cccc2[nH]c3ccccc3c12 (stereo unspecified) |  | 19 µM (active)
CC(C)=CCCC(C)CCOC(=O)C(C)C (stereo unspecified) | -0.119% | 
O=S(O)O | -0.924% [at 15.8 µM] | 
C=C(C)CCCC | 1.42% | 
OCCCCl | 0.23% | 
COc1ccc(C#N)cc1 | -1.3% | 
CCOB(OCC)OCC | -3.22% | 
O=S(=O)(O)c1cc(S(=O)(=O)O)c2ccc3c(S(=O)(=O)O)cc(S(=O)(=O)O)c4ccc1c2c43 | -4.37% [at 15.8 µM] | 
c1cc[nH]c1 | 6.92% | 
CC1(C)C(=O)N(CO)C(=O)N1CO | -4.41% | 
CCO[Si](C)(C)OCC | -7.88% | 
CCCCC(CC)COC(=O)c1ccc(O)cc1 (stereo unspecified) |  | 38.8 µM (active) and 49 µM (active)
CCCCCCCCCCCCN(CCO)CCO |  | 24.4 µM (active)
O=c1cccc[nH]1 | -0.557% | 
CC(C)=CCCC(C)O (stereo unspecified) | 4.5% | 
CCCCCCC(C)OC(=O)COc1nc(F)c(Cl)c(N)c1Cl (stereo unspecified) |  | 34.7 µM (active)
Cc1c(-c2ccc(O)cc2)n(Cc2ccc(OCCN3CCCCCC3)cc2)c2ccc(O)cc12 |  | 26.8 µM (active)

assay: qHTS assay to identify small molecule antagonists of the retinoid acid receptor (RAR) signaling pathway - cell viability counter screen (AID 1159551); settings: C3RL4 cells viability, ATP luminescence (CellTiter-Glo), 6 h; series mostly up to 92.4 µM; activity change, negative = cytotoxicity: at the top concentration; also: nearly all actives have a fitted effect of over 35% in size
Procedure, shortened: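 Retinol-stimulated (1 uM final) C3RL4 cells, compound 6 h, 37 C; readout CellTiter-Glo luminescence (ATP) after 30 min RT incubation.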

SMILES | activity change, negative = cytotoxicity | Potency
CO[Si](CCCNCCNCCN)(OC)OC | -1.24% | 
CCc1ccc(C)nc1 | -0.43% | 
Cc1cc(=O)[nH]c(=O)[nH]1 | 0.404% | 
CS(C)(=O)=O | 5.22% | 
CCCC(CC)CCCCCCCN (stereo unspecified) | -2.09% | 
CCCCCCCCC(C)=O | 1.02% | 
NCCCCCCNCCCCCCN | 4.27% | 
Cc1cnccn1 | -8.78% | 
CC(COC(=O)c1ccccc1)OC(=O)c1ccccc1 (stereo unspecified) | -1.38% | 
COc1ccccc1OCCNCC(O)COc1cccc2[nH]c3ccccc3c12 (stereo unspecified) | -9.08% [at 42.5 µM] | 
CC(C)=CCCC(C)CCOC(=O)C(C)C (stereo unspecified) | 2.18% | 
O=S(O)O | -0.573% [at 19 µM] | 
C=C(C)CCCC | -0.919% | 
COc1ccc2sc(C(=O)Nc3nnn[nH]3)c(OC(C)C)c2c1 | 0.733% | 
OCCCCl | -0.123% | 
COc1ccc(C#N)cc1 | -1.85% | 
CN(C)c1ccc(N=NS(=O)(=O)O)cc1 | -1.19% | 
CCOB(OCC)OCC | -2.38% | 
O=S(=O)(O)c1cc(S(=O)(=O)O)c2ccc3c(S(=O)(=O)O)cc(S(=O)(=O)O)c4ccc1c2c43 | 4.17% [at 19 µM] | 
c1cc[nH]c1 | 0.919% | 
CC1(C)C(=O)N(CO)C(=O)N1CO | 0.0177% | 
CCCSS/C(CCO)=C(\C)N(C=O)Cc1cnc(C)nc1N | 8.6% [at 42.5 µM] | 
CCO[Si](C)(C)OCC | -1.76% | 
Oc1ccc(-c2ccccc2)c(Cl)c1 | -4.42% | 
Cc1ccc(-n2[nH]c(C)c(N=Nc3cccc(-c4cccc(C(=O)O)c4)c3O)c2=O)cc1C | -7.66% [at 42.5 µM] | 
CCCCCCCCCCCCN(CCO)CCO |  | 68.3 µM (active)
O=c1cccc[nH]1 | 1.83% | 
CC(C)(C)c1cc(/C=C2\SC(=N)NC2=O)cc(C(C)(C)C)c1O | -1.6% | 
CC(C)=CCCC(C)O (stereo unspecified) | 0.0194% | 

assay: qHTS assay to identify small molecule antagonists of the retinoic acid receptor (RAR) signaling pathway (AID 1159552; also: nearly all actives have a fitted effect of over 50% in size); settings: C3RL4 RARE luciferase reporter, retinol-stimulated, 6 h; series mostly up to 92.4 µM; activity, negative = inhibition: at the top concentration
Procedure, shortened: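 Luminescent RARE reporter read-out in C3RL4 cells: 6 hr co-treatment at 37 C of test compounds with retinol at 1 uM final. Cells plated overnight beforehand; luciferase reagent incubated 30 min at room temperature before reading.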

SMILES | activity, negative = inhibition | Potency
CO[Si](CCCNCCNCCN)(OC)OC | 38.3% | 
CCc1ccc(C)nc1 | -10.8% | 
Cc1cc(=O)[nH]c(=O)[nH]1 | -19.5% | 
CS(C)(=O)=O | -1.72% | 
CCCC(CC)CCCCCCCN (stereo unspecified) | 25.8% | 
CCCCCCCCC(C)=O | 18.1% | 
O=Nc1ccc(NO)cc1 | 1.96% | 
NCCCCCCNCCCCCCN | -8.12% | 
Cc1cnccn1 | 66.2% | 
CC(COC(=O)c1ccccc1)OC(=O)c1ccccc1 (stereo unspecified) | 59.2% | 
CC(C)=CCCC(C)CCOC(=O)C(C)C (stereo unspecified) | 11% | 
O=S(O)O | 5.26% [at 19 µM] | 
C=C(C)CCCC | 9.28% | 
OCCCCl | -11.1% | 
COc1ccc(C#N)cc1 | -14.7% | 
CN(C)c1ccc(N=NS(=O)(=O)O)cc1 | 25.1% | 
CCOB(OCC)OCC | -8.65% | 
O=S(=O)(O)c1cc(S(=O)(=O)O)c2ccc3c(S(=O)(=O)O)cc(S(=O)(=O)O)c4ccc1c2c43 | 14.4% [at 19 µM] | 
c1cc[nH]c1 | -1.62% | 
CC1(C)C(=O)N(CO)C(=O)N1CO | -3.3% | 
CCCSS/C(CCO)=C(\C)N(C=O)Cc1cnc(C)nc1N |  | 29.8 µM (active)
CCO[Si](C)(C)OCC | -9.45% | 
Oc1ccc(-c2ccccc2)c(Cl)c1 | 25.4% | 
Cc1ccc(-n2[nH]c(C)c(N=Nc3cccc(-c4cccc(C(=O)O)c4)c3O)c2=O)cc1C | 189% [at 42.5 µM] | 
CCCCC(CC)COC(=O)c1ccc(O)cc1 (stereo unspecified) |  | inactive
CCCCCCCCCCCCN(CCO)CCO |  | 54.3 µM (active)
O=c1cccc[nH]1 | 1.52% | 
CC(C)=CCCC(C)O (stereo unspecified) | -0.746% | 

assay: qHTS assay to identify small molecule agonists of the retinoic acid receptor (RAR) signaling pathway (AID 1159553); settings: C3RL4 RARE luciferase reporter, agonist, 6 h; series mostly up to 73.3 µM; activation: at the top concentration
Procedure, shortened: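 Reporter readout comes from luciferase under RARE control in C3RL4 cells; compound exposure lasts 6 hr at 37 C in 5% CO2, and luminescence is recorded following a 30 min room-temperature incubation with reagent.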

SMILES | activation | Potency
CCCC(CC)CCCCCCCN (stereo unspecified) | -3% [at 94.8 µM] | 
NC(=O)c1nc(-c2cccc(-c3cc(F)ccc3OCC(F)(F)C(F)(F)F)c2)n[nH]1 | -12% | 
NCCCCCCNCCCCCCN | -1.19% | 
CC(COC(=O)c1ccccc1)OC(=O)c1ccccc1 (stereo unspecified) | 3.43% | 
COc1ccccc1OCCNCC(O)COc1cccc2[nH]c3ccccc3c12 (stereo unspecified) | -11.6% | 
Cc1ccc(-n2[nH]c(C)c(N=Nc3cccc(-c4cccc(C(=O)O)c4)c3O)c2=O)cc1C |  | 29.8 µM (active)
CCCCC(CC)COC(=O)c1ccc(O)cc1 (stereo unspecified) |  | inactive
CC(C)(C)c1cc(/C=C2\SC(=N)NC2=O)cc(C(C)(C)C)c1O | -12.6% | 
